Measurements reported in PubChem BioAssay (NCI).
This is part of a sample that, as a whole, favours compounds with a hit. Of some 83,000 tested, about 20% had one in any assay.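 Results are percent growth after 48 hours of single-concentration exposure. 100 means growth as in untreated cells, lower positive values show inhibition; negative values down to -100 show cell death.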 Unmarked numbers belong to inactive results. Active and inactive are the calls of the source. How the source made its calls: active means growth percent below 10; inactive means the rest.

Tests used:
Assay in all cases: NCI-60 one-dose screen, 48 h (100 = growth as untreated, 0 = no growth, -100 = all killed)
Conditions in all cases: 10 µM unless noted
BT-549 breast = test system: BT-549 breast
MDA-MB-435 melanoma = test system: MDA-MB-435 melanoma
SW-620 colon = test system: SW-620 colon
MCF7 breast = test system: MCF7 breast
HCT-116 colon = test system: HCT-116 colon
HCC-2998 colon = test system: HCC-2998 colon
KM12 colon = test system: KM12 colon

Structure (SMILES)	growth (BT-549 breast)	growth (MDA-MB-435 melanoma)	growth (SW-620 colon)	growth (MCF7 breast)	growth (HCT-116 colon)	growth (HCC-2998 colon)	growth (KM12 colon)
O=C1/C(=C/c2ccc([N+](=O)[O-])cc2)Oc2ccc(O)cc21	96.5%	95%	25.9%	3.33% (active)	9.15% (active)	46%	102%
Cc1ccccc1-n1nnc(C(=O)Nc2nc(-c3ccccc3)c(-c3ccccc3)s2)c1C	89.7% [50 µM]	82.7% [50 µM]	87.3% [50 µM]	72.2% [50 µM]	62.6% [50 µM]	99.1% [50 µM]	81.4% [50 µM]
N#C/C(=C\c1ccc[nH]1)c1cc2ccccc2[nH]1	66.9%	83.2%	96.3%	9.04% (active)	63.4%	63.8%	30.7%
CCOC(=O)n1cc(C2=C(c3cn(C)c4ccccc34)COC2=O)c2ccccc21	26.8%	-22.2% (active)	20.9%	10.2%	10.6%	16.5%	2.55% (active)
COc1ccc(/C=N\N2CCOCC2)cc1OC1CCCC1	83.8%	106%	100%	93.2%	87.9%	112%	106%
CC1CCCCN1S(=O)(=O)c1ccc(CN=C=S)cc1 (stereo unspecified)	76%	47.2%	-15.4% (active)	10.2%	9.92% (active)	103%	22.2%
CCCCOC(=O)C1OC(Oc2ccc3c(C)cc(=O)oc3c2)[C@@H](OC(C)=O)C(OC(C)=O)C1OC(C)=O (stereo partly specified)	103%	101%	102%	91.5%	88.1%	109%	99.4%
CCN(CC)c1ccc(/C=C(\C#N)c2cc3ccccc3[nH]2)cc1	69.5%	1.8% (active)	23.3%	23.7%	31.5%	77.8%	21.7%
NC(=O)c1cc(I)ccc1NC(=O)COc1ccccc1	69.3%	-56% (active)	23.5%	17.7%	19%	13.9%	19.9%
c1ccc(-c2n(Cc3ccc4ccccc4n3)c3ccccc3[n+]2Cc2ccc3ccccc3n2)cc1	-0.501% (active)	-12.7% (active)	2.87% (active)	1.36% (active)	5.91% (active)	-3.47% (active)	-61.2% (active)
COc1cc(NC(=O)COc2ccccc2)c(C(N)=O)cc1OC	59.5%	-77.5% (active)	26.8%	17.1%	29.5%	47.1%	29.3%
Cc1c(C(=O)Nc2nc(-c3ccccc3)cs2)nnn1-c1cccc2ccccc12	56.7% [50 µM]	47.2% [50 µM]	71.6% [50 µM]	38.7% [50 µM]	30% [50 µM]	87.7% [50 µM]	65% [50 µM]
Cc1nc2ccc(Cl)cc2n1C	103%	109%	108%	102%	109%	111%	104%
Cc1ccccc1-c1cc(-c2ccc(Br)s2)[nH]c(=O)c1C#N	105%	103%	108%	92.3%	93.3%	–	105%
O=C(NC1CC1)c1cc2n(n1)CC(c1ccccc1)N2 (stereo unspecified)	99.7%	99.4%	95.4%	85.9%	102%	101%	102%
Brc1ccc(Br)nn1	-69.7% (active)	-96.3% (active)	-100% (active)	-72.4% (active)	-97.3% (active)	–	-50.7% (active)
CCCCC(O)Cn1ncc(C(=O)OCC)c1NC(=O)NCc1ccccc1C(F)(F)F (stereo unspecified)	92%	99.5%	–	94.1%	89.6%	108%	101%
